# According to the supplement of paper PMC12067093, “Discovery and optimisation of a covalent ligand for TRIM25 and its application to targeted protein ubiquitination” (Chemical Science, 2025):
# Of roughly 21,000 targets only a part is listed; those with the largest changes were picked by preference.
# Target: DDX39B_Q13838_165_NCPHIVVGTPGR (UniProt Q13838)
# Test: probe-labelled cysteine peptide fold change vs DMSO (competition) (log2 fold change); higher = less target engagement (more negative = stronger competition)
# Settings: THP-1, incubation time: 4 h
# 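Also: competitive profiling in live THP-1 cells: cysteine peptides tagged with an iodoacetamide desthiobiotin (IA-DTB) probe, intensity after compound treatment relative to DMSO-treated cells.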
# Sequence of UniProt Q13838 (Q13838 whole entry, looked up): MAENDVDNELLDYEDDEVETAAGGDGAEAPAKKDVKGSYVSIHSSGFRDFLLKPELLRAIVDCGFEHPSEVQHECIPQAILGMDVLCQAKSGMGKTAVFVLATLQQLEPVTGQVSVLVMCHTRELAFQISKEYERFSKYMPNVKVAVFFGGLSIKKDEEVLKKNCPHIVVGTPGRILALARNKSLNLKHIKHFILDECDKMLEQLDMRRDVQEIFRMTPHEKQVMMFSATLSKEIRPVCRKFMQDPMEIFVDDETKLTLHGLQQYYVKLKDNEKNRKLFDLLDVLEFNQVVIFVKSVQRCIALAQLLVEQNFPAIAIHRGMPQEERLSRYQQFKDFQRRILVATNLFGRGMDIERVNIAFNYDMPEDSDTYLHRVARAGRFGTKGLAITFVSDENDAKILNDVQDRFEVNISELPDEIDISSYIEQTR
smiles,measurement,setting,value
Cc1cc(C(=O)N2CCCN(C(=O)CCl)CC2)ccc1-c1ccccc1 [compound 10],probe-labelled cysteine peptide fold change,10 µM,0.0169
same,probe-labelled cysteine peptide fold change,50 µM,0.0264
